The source of these data is PubChem BioAssay.

Results filed as inconclusive are left out. The source made the active and inactive calls.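 How the source made its calls, unless noted: active means inhibition above 54%, about 3 SD of non-fluorescent compounds; inactive means the rest.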

A short description of assay [1]: yeast TOR pathway RPL19A-GFP modulators, primary screen, cell-based, S. cerevisiae, multiplex flow cytometry (AID 1862; in the data active means percent of DMSO control GFP below about 86%;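 further: lower values mimic rapamycin by blocking the RPL19A rise seen in DMSO cells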). The note with it: S. cerevisiae RPL19A-GFP strain, flow cytometry fluorescence, 3 h; at 10 µM; stronger effect = lower value.
Assay [2] is described as follows: modulators of MEP2-GFP levels in yeast, primary screen, S. cerevisiae, multiplex flow cytometry (AID 1867;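 active means GFP response, as percent of the DMSO control, above the screen-wide mean plus 3 SD, about 139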;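 further: median GFP channel fluorescence of barcode-gated MEP2-GFP cells measured by flow cytometry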). The conditions noted are these: S. cerevisiae MEP2-GFP strain, 3 h, at 10 µM, stronger effect = higher value, 100% means same as DMSO wells. On the technique in general: In flow cytometry, cells or beads pass a laser one at a time.
A short description of assay [3]: modulators of CIT2-GFP expression in yeast, primary screen, S. cerevisiae, GFP fusion, multiplex flow cytometry (AID 1870;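 active means percent response above a set limit, the screen-wide mean plus 3 SD, cut at about 130% in these data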;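 further: barcoded CIT2-GFP strain pooled with four other GFP strains with rapamycin as positive control; median GFP fluorescence per well over plate mean of DMSO wells so 100% = DMSO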). The conditions noted are these: 3 h, at 10 µM, stronger effect = higher value.
The nature of assay [4]: modulators of LAP4-GFP expression in yeast, primary screen, S. cerevisiae, multiplex flow cytometry (AID 1873;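 active means GFP signal, as percent of the solvent control, above the screen mean plus 3 SD, about 149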). The conditions noted are these: 3 h, at 10 µM, stronger effect = higher value.
Assay [5] can be described thus: modulators of AGP1-GFP expression in yeast TOR pathway, primary screen, cell-based, multiplex flow cytometry, S. cerevisiae (AID 1887;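 active means GFP signal above the screen-wide mean plus 3 SD, that is over about 124.5% of the solvent control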;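 further: AGP1-GFP fusion strain of S. cerevisiae within a five-strain barcoded multiplex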). The conditions noted are these: 3 h, at 10 µM, stronger effect = higher value.
The nature of assay [6]: inhibitors of CD8+ T cell-vesicle binding, pilot screen, LFA-1/ICAM-1 modulator project, MLPCN validation set, flow cytometry (AID 2523;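 active means response below a set limit, under 55% cells CD8-positive and vesicle-bound, and CD8 cells' 90th-percentile brightness under 279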;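 on vesicle binding response: mean PE anti-B7-1 fluorescence of CD8+ cells relative to row control; 100% = QL9-loaded vesicles with DMSO vehicle in the same plate row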). The conditions noted are these: 2C mouse CD8+ T cells, at 7 µM, stronger effect = lower value; double positive events: measured here: CD8+/vesicle+ event percentage.
Assay [7] has as its target Integrin beta-1 (Homo sapiens) + Integrin alpha-4 (Homo sapiens) (UniProt P13612+P05556). Nature of the assay: inhibition of HUTS-21 binding to VLA-4, pilot screen, VLA-4 allosteric modulator project, U937 cells, HUTS-21 mAb, flow cytometry, validation set (AID 2674;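 active means inhibition above 50%, about 3 SD of the validation set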;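 further: antibody binding induced by the VLA-4 ligand LDV present at three times its Kd; 0% = LDV ligand with antibody and no compound and 100% = antibody without LDV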). The conditions noted are these: HUTS-21 LIBS mAb binding, at 6.7 µM, stronger effect = higher value, binding induced by LDV ligand.

Assay [8] in a line: superoxide lowering in aged yeast cells, pilot screen, validation compound set (AID 2706;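 active means superoxide response below 65% of plate, a cut near 3 SD across the whole screen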;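 further: yeast exposed to compound for one week at 30 degrees C before staining; 100% = mean of all compound wells on the same plate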). The note with it: S. cerevisiae aging, superoxide DHE fluorescence; at 10 µM; stronger effect = lower value.
Assay [9] addresses Beta-adrenergic receptor kinase 1 (Homo sapiens) (UniProt P25098). Nature of the assay: GRK2 binders displacing RNA aptamer, biochemical, validation, human GRK2, bead flow cytometry (AID 488806;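 active means aptamer binding inhibition above 30%, about 3 SD of noise from non-fluorescent compounds; inactive means inhibition at or below 30%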). The note with it: bead-bound GRK2, FAM-aptamer displacement, at 10 µM, stronger effect = higher value.
The target in assay [10] is Beta-2 adrenergic receptor (Homo sapiens) (UniProt P07550). The assay is described as follows: beta2AR agonists driving receptor internalization, pilot screen, cell-based, FAP fluorogen, flow cytometry, validation set (AID 504459;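 active means percent response above 42, roughly 3 SD of non-fluorescent test compounds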;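 further: agonist-driven loss of surface beta2AR via internalization measured by FAP dye flow cytometry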). The note with it: Am2.2-beta2AR cells, FAP surface receptor flow cytometry; at 10 µM; stronger effect = higher value.
Beta-2 adrenergic receptor (Homo sapiens), sequence (P07550 whole entry, looked up): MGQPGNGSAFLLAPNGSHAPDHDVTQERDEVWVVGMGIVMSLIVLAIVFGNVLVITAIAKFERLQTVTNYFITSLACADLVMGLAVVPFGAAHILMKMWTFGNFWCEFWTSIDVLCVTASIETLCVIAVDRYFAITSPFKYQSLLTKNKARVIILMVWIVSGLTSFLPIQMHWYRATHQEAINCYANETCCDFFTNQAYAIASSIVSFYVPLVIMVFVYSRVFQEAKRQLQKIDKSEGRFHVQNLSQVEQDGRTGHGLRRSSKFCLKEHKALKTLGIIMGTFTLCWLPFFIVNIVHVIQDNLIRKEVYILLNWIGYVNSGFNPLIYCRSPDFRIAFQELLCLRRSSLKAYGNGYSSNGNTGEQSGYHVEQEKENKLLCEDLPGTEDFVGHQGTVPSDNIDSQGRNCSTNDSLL
For assay [11], the target named is AP-2 complex subunit beta (Homo sapiens) (UniProt P63010). Nature of the assay: inhibitors of arrestin peptide binding to AP2, pilot screen, biochemical, validation set, GST-AP2 beads, flow cytometry (AID 504541).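 Further: AP2 carries R879A mutation and is captured from E. coli lysate; bead-bound FITC arrestin peptide fluorescence measuring arrestin peptide binding to AP2; 0% = DMSO wells and 100% = excess unlabeled arrestin peptide control.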 The conditions noted are these: FITC arrestin peptide, at 10 µM, stronger effect = higher value, AP2 beta2 appendage fragment, R879A mutant.
AP-2 complex subunit beta (Homo sapiens), sequence (P63010 whole entry, looked up, the tested form may be a part, one chain of several): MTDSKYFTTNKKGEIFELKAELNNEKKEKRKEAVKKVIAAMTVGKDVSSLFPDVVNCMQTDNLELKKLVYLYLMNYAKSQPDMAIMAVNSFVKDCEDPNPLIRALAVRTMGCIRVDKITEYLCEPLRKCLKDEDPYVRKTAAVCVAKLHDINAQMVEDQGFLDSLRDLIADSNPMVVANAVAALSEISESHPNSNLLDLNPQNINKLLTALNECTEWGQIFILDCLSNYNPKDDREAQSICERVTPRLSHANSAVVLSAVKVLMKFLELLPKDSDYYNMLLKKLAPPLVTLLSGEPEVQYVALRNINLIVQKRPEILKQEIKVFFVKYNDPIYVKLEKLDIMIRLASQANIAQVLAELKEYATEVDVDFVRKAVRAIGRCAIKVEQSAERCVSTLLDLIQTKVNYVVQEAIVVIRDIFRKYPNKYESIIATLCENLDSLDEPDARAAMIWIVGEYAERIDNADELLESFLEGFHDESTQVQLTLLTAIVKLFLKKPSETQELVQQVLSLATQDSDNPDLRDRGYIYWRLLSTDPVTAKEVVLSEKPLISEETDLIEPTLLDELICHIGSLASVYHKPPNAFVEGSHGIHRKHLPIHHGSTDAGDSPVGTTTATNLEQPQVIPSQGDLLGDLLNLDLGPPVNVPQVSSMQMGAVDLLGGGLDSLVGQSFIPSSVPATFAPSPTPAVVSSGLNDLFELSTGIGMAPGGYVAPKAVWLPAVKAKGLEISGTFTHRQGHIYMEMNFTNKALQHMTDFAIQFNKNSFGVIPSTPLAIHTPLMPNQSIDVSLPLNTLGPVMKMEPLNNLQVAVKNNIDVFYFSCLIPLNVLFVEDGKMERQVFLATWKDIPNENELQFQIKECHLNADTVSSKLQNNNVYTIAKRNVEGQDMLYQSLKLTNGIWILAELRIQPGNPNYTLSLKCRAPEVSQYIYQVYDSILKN
Assay [12] can be described thus: yeast V-ATPase proton transport modulators, S. cerevisiae, pHLuorin, HTS validation (AID 504600; in the data active means response above about 15%;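 further: plate controls were DMSO for no effect and reference compound for full effect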). The conditions noted are these: S. cerevisiae pHLuorin cytosolic pH, at 10 µM, stronger effect = higher value.
In assay [13] the test system is anti-desmoglein-3 scFv antibody binding to human DSG3. The assay is described as follows: inhibitors of anti-DSG3 scFv binding to DSG3, pilot screen, biochemical, validation compound set, bead-based, flow cytometry (AID 588368;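 active means binding below the plate cutoff, the plate median minus 3 SD, with a reading above zero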;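 further: signal is the median channel fluorescence of bead-bound GFP antibody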). The note with it: Protein G beads, DSG3-Fc, scFv-GFP binding, at 10 µM, stronger effect = lower value.
Assay [14] in a line: inhibitors of fungal efflux pumps CDR1, CDR2, MDR1, pilot screen, validation compound set, multiplex, phenotypic (AID 588506;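 active means efflux inhibition above 0.42, the validation set average plus 4 SD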;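 further: Nile Red retained in cells so higher fluorescence means more efflux inhibition; 0 = negative control wells and 1 = enniatin B 25 µM full block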). The conditions noted are these: S. cerevisiae pump-expressing triplex, Nile Red efflux flow cytometry; at 10 µM; stronger effect = higher value; the pumps come from Candida albicans.
In assay [15] the target is ATP-binding cassette sub-family B member 6 (Homo sapiens) (UniProt Q9NP58). Nature of the assay: ABCB6 transporter inhibitors, pilot screen, K562-ABCB6 cells, flow cytometry, validation set (AID 588550;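 active means inhibition above the screen-wide mean plus 3 SD, about 51%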;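 further: 0% = DMSO wells and 100% = benzethonium chloride 70 µM positive control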). The note with it: K562-ABCB6 porphyrin accumulation, 1 h, at 10 µM, stronger effect = higher value.
ATP-binding cassette sub-family B member 6 (Homo sapiens), sequence (Q9NP58 whole entry, looked up): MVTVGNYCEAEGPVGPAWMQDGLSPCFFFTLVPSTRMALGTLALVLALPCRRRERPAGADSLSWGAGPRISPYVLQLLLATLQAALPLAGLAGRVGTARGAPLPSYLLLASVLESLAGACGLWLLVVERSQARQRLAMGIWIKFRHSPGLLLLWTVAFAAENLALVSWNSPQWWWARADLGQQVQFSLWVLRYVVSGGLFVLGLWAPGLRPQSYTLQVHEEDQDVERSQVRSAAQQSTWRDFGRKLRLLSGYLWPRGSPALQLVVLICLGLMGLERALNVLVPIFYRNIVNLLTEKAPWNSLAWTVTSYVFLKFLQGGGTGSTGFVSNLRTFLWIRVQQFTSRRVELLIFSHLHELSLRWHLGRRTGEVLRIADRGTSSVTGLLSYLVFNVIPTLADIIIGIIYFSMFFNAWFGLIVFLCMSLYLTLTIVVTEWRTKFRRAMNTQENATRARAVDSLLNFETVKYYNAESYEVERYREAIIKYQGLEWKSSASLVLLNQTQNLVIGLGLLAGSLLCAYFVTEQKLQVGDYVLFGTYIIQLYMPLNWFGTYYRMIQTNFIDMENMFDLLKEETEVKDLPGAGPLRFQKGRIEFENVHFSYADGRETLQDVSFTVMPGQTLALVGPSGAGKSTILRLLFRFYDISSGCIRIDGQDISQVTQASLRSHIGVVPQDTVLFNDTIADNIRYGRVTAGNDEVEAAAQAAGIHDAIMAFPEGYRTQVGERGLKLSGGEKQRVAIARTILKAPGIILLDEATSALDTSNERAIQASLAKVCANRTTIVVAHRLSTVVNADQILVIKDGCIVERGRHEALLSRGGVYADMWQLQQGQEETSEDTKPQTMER
Assay [16] can be described thus: promoters of myeloid differentiation in arrested cells, primary screen, cell-based, GFP/MAC1 double positive, flow cytometry, validation set (AID 588685;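 active means differentiation response of at least 50%, scaled between solvent and reference control, from cells with both markers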;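 further: compound exposure lasts four days before antibody staining and flow analysis; 0% = DMSO wells and 100% = 5 µM fulvestrant positive control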). The note with it: ER-HoxA9 marrow cells, stronger effect = higher value, normalized: vehicle 0, fulvestrant 100.

Integrin beta-1 (Homo sapiens) + Integrin alpha-4 (Homo sapiens), sequence (P05556 whole entry, looked up): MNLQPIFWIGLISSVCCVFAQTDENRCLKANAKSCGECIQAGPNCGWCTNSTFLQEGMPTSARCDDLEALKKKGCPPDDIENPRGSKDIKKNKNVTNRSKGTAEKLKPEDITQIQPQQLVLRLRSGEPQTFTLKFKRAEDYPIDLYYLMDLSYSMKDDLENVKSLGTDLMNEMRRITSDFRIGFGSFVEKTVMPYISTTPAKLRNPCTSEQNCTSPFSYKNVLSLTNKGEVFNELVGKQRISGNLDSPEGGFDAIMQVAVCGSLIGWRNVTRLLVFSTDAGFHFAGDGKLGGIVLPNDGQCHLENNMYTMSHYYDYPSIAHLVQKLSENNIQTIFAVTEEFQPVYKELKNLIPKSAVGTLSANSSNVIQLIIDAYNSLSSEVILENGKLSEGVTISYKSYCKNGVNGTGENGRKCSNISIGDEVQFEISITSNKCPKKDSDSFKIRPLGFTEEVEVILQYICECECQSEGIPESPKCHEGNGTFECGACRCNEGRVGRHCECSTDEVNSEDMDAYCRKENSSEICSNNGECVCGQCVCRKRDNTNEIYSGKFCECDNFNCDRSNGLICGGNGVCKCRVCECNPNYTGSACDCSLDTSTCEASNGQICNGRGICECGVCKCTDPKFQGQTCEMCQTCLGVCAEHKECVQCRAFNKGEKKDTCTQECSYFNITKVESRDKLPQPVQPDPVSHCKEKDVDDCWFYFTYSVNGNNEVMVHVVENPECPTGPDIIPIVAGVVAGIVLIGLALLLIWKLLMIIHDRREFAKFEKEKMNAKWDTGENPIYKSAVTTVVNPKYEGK
Integrin beta-1 (Homo sapiens) + Integrin alpha-4 (Homo sapiens), sequence (P13612 whole entry, looked up): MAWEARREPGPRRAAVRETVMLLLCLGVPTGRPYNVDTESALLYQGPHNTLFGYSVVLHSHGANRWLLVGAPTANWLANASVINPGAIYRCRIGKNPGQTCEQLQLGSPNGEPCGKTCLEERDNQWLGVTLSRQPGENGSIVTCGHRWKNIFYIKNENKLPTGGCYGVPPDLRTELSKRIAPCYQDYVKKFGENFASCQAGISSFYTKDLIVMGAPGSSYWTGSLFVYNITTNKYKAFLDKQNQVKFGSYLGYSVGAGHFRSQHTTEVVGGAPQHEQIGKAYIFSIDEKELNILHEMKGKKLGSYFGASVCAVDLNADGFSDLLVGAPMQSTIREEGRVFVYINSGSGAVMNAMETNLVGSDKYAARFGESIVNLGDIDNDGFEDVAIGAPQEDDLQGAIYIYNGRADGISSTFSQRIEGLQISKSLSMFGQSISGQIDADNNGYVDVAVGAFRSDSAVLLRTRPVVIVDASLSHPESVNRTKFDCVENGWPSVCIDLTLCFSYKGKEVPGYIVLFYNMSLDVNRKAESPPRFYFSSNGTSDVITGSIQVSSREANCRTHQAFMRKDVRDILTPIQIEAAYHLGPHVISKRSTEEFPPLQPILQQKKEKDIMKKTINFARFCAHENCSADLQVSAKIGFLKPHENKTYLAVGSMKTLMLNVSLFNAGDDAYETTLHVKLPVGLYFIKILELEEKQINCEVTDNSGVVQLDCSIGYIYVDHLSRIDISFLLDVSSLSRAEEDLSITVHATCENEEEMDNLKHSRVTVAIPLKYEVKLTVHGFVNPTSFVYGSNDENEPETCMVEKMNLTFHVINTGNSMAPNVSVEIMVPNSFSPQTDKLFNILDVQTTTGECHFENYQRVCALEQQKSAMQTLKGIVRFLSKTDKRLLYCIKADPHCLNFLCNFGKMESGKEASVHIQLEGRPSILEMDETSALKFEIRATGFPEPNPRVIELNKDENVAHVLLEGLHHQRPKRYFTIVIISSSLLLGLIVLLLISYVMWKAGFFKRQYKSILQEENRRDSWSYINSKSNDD
Beta-adrenergic receptor kinase 1 (Homo sapiens), sequence (P25098 whole entry, looked up): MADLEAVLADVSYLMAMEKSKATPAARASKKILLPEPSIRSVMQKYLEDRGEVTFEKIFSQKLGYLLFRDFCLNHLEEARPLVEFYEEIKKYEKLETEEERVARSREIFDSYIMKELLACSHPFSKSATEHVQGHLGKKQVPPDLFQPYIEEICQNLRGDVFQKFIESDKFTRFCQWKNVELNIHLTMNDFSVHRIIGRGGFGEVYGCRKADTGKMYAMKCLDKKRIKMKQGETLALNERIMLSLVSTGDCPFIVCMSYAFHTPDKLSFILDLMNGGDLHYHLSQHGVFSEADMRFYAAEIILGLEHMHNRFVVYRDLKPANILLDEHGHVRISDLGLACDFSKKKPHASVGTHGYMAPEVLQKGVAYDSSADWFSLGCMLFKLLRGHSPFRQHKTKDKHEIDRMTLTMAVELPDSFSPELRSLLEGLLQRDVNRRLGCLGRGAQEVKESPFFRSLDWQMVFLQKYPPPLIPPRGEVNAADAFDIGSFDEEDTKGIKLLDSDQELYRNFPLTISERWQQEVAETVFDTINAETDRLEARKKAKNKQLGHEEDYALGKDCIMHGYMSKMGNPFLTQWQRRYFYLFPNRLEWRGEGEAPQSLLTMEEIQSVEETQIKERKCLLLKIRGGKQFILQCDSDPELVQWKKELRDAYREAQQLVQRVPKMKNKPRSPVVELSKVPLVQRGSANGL

Take `COc1ccc(C(=O)N2c3cc4c(cc3C(C)=CC2(C)C)OCO4)cc1`: the percent of DMSO control GFP in [1] was 97.8% (inactive). In addition, the GFP response vs DMSO is 103% (inactive) in assay [2] and 116% (inactive) in assay [4]. The percent response of DMSO control in [3] was 98.9% (inactive). Further, in assay [5], the GFP response, % of DMSO was 93.4% (inactive). This compound also returned a double positive events in assay [6] of 56.6%. Moreover, the vesicle binding response in assay [6] was 40.1% (inactive). For the same compound, the inhibition in [7] is -2.53% (inactive); in [11] it was -10.4% (inactive); in [15], 10% (inactive). Besides, in [8], the superoxide response (% of plate) is 98.5% (inactive). Besides, in [9], the aptamer binding inhibition is 5% (inactive). For the same compound, the values for the response in [10] and in [12] were 4.24% (inactive) and -0.49% (inactive), respectively. In addition, the binding (% of control) in assay [13] is 96.1% (inactive). In assay [14], the efflux inhibition (fraction of control) was -0.04 (inactive). In addition, the differentiation response in assay [16] is -1.71% (inactive).

`CC(=O)Nc1ccc2[nH]c(C)c(CC=C(Cl)Cl)c(=O)c2c1`: the percent of DMSO control GFP in [1] was 105% (inactive). The GFP response vs DMSO in [2] is 113% (inactive); in [4], 87.3% (inactive). For the same compound, in assay [3], the percent response of DMSO control was 93.9% (inactive). The GFP response, % of DMSO in [5] is 94.8% (inactive). In assay [6], the double positive events turned out to be 61.1%. For the same compound, in [6], the vesicle binding response was 146% (inactive). The inhibition in assay [7] was 12.6% (inactive); in assay [11], -17.8% (inactive); in assay [15], 11% (inactive). In addition, the superoxide response (% of plate) in [8] is 110% (inactive). Further, the aptamer binding inhibition in [9] is 4% (inactive). The response in [10] is 5.01% (inactive); in assay [12], 0.46% (inactive). Moreover, the binding (% of control) in assay [13] is 97.9% (inactive). Further, the efflux inhibition (fraction of control) in assay [14] is 0.14 (inactive). The differentiation response in assay [16] was -5.68% (inactive).

`Cc1c2c(nc3c(C)cccc13)OC(C)C2` (stereo not drawn): in [1], the percent of DMSO control GFP was 105% (inactive). Further, the values for the GFP response vs DMSO in [2] and in assay [4] were 100% (inactive) and 97.3% (inactive), respectively. Further, the percent response of DMSO control in assay [3] was 112% (inactive). Also, the GFP response, % of DMSO in assay [5] is 103% (inactive). Further, in [6], the double positive events was determined as 52%. Also, in assay [6], the vesicle binding response was 31.8% (active). Also, the inhibition was -3.57% (inactive) in assay [7], 2.14% (inactive) in assay [11] and 3% (inactive) in assay [15]. Also, the superoxide response (% of plate) in assay [8] was 99.9% (inactive). The aptamer binding inhibition in assay [9] is -2% (inactive). Further, the response in assay [10] was -11.5% (inactive); in assay [12], 3.8% (inactive). Moreover, the binding (% of control) in assay [13] is 97.6% (inactive). Further, the efflux inhibition (fraction of control) in [14] was 0.11 (inactive). For the same compound, in assay [16], the differentiation response was -9.53% (inactive).

For the compound `COC(=O)CN1C(=S)N(c2ccc(F)cc2)C(=O)C1CC(=O)Nc1ccccc1` (stereo not drawn), the percent of DMSO control GFP in assay [1] is 99.7% (inactive). Besides, the GFP response vs DMSO in assay [2] is 101% (inactive); in assay [4] it was 120% (inactive). Moreover, in assay [3], the percent response of DMSO control is 102% (inactive). The GFP response, % of DMSO in assay [5] is 118% (inactive). Besides, the double positive events in [6] was found to be 57.4%. In assay [6], the vesicle binding response was 189% (inactive). Further, the inhibition in assay [7] is 11.7% (inactive); in [11], 0.21% (inactive); in assay [15], -3% (inactive). Moreover, the superoxide response (% of plate) in [8] was 103% (inactive). Also, in assay [9], the aptamer binding inhibition was 1% (inactive). For the same compound, the response in assay [10] was -25.4% (inactive); in assay [12] it was 0.96% (inactive). Also, the binding (% of control) in [13] was 101% (inactive). In assay [14], the efflux inhibition (fraction of control) was 0 (inactive). Also, the differentiation response in [16] was -10.9% (inactive).

One may read the inhibition as the relative decrease from the control value, in per cent.
